Five compounds from PubChem BioAssay can be followed below.

Results filed as inconclusive are left out. The source made the active and inactive calls.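 How the source made its calls, unless noted: active means inhibition above 50%, about 3 SD of the validation set; inactive means the rest.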

Experiment [1] in a line: rapamycin-like changes in RPL19A-GFP expression – cell-based, S. cerevisiae, multiplex flow cytometry, primary screen (AID 1862; in the data active means percent of DMSO control GFP below about 86%;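 further: lower values mimic rapamycin by blocking the RPL19A rise seen in DMSO cells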). Conditions: S. cerevisiae RPL19A-GFP strain, flow cytometry fluorescence, 3 h; at 10 µM; stronger effect = lower value.
The nature of experiment [2]: TOR pathway GLN3 branch reporter MEP2-GFP changes – S. cerevisiae, multiplex flow cytometry, primary screen (AID 1867;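 active means GFP response, as percent of the DMSO control, above the screen-wide mean plus 3 SD, about 139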;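 further: median GFP channel fluorescence of barcode-gated MEP2-GFP cells measured by flow cytometry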). Conditions: S. cerevisiae MEP2-GFP strain, 3 h, at 10 µM, stronger effect = higher value, 100% means same as DMSO wells. (In flow cytometry, cells or beads pass a laser one at a time.)
The nature of experiment [3]: TOR pathway RTG branch CIT2 reporter changes – S. cerevisiae, GFP fusion, multiplex flow cytometry, primary screen (AID 1870;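 active means percent response above a set limit, the screen-wide mean plus 3 SD, cut at about 130% in these data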;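 further: barcoded CIT2-GFP strain pooled with four other GFP strains with rapamycin as positive control; median GFP fluorescence per well over plate mean of DMSO wells so 100% = DMSO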). Conditions: S. cerevisiae CIT2-GFP expression, 3 h, at 10 µM, stronger effect = higher value.
Experiment [4] can be described thus: TOR pathway LAP4-GFP level changes – S. cerevisiae, multiplex flow cytometry, primary screen (AID 1873;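 active means GFP signal, as percent of the solvent control, above the screen mean plus 3 SD, about 149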). Conditions: S. cerevisiae LAP4-GFP expression, 3 h, at 10 µM, stronger effect = higher value.
Experiment [5] in a line: yeast AGP1-GFP level changes, GLN3 branch – cell-based, multiplex flow cytometry, S. cerevisiae, primary screen (AID 1887;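 active means GFP signal above the screen-wide mean plus 3 SD, that is over about 124.5% of the solvent control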;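 further: AGP1-GFP fusion strain of S. cerevisiae within a five-strain barcoded multiplex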). The settings on record: 3 h, at 10 µM, stronger effect = higher value.
Experiment [6] is described as follows: reduced mouse 2C T cell binding to pMHC/ICAM-1 vesicles – MLPCN validation set, flow cytometry, LFA-1/ICAM-1 modulator project, pilot screen (AID 2523;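 active means response below a set limit, under 55% cells CD8-positive and vesicle-bound, and CD8 cells' 90th-percentile brightness under 279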;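 on vesicle binding response: mean PE anti-B7-1 fluorescence of CD8+ cells relative to row control; 100% = QL9-loaded vesicles with DMSO vehicle in the same plate row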). The settings on record: 2C mouse CD8+ T cells, at 7 µM, stronger effect = lower value; double positive events: measured here: CD8+/vesicle+ event percentage.
The target in experiment [7] is Integrin beta-1 (Homo sapiens) + Integrin alpha-4 (Homo sapiens) (UniProt P13612+P05556). Briefly: alpha4beta1 integrin LIBS antibody binding reduction – U937 cells, HUTS-21 mAb, flow cytometry, validation set, VLA-4 allosteric modulator project, pilot screen (AID 2674).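 Further: antibody binding induced by the VLA-4 ligand LDV present at three times its Kd; 0% = LDV ligand with antibody and no compound and 100% = antibody without LDV.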 The settings on record: HUTS-21 LIBS mAb binding, at 6.7 µM, stronger effect = higher value, binding induced by LDV ligand.

Experiment [8] is described as follows: calorie-restriction mimetic ROS inhibitors, yeast – validation compound set, pilot screen (AID 2706;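 active means superoxide response below 65% of plate, a cut near 3 SD across the whole screen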;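 further: yeast exposed to compound for one week at 30 degrees C before staining; 100% = mean of all compound wells on the same plate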). Conditions: S. cerevisiae aging, superoxide DHE fluorescence; at 10 µM, stronger effect = lower value.
Experiment [9] concerns the target Beta-adrenergic receptor kinase 1 (Homo sapiens) (UniProt P25098). Briefly: GRK2 binders displacing RNA aptamer, biochemical, validation, human GRK2, bead flow cytometry (AID 488806;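 active means aptamer binding inhibition above 30%, about 3 SD of noise from non-fluorescent compounds; inactive means inhibition at or below 30%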). The settings on record: bead-bound GRK2, FAM-aptamer displacement, at 10 µM, stronger effect = higher value.
The target of experiment [10] is AP-2 complex subunit beta (Homo sapiens) (UniProt P63010). Briefly: beta-arrestin/AP2 interaction blockers – biochemical, validation set, GST-AP2 beads, flow cytometry, pilot screen (AID 504541;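 active means inhibition above 54%, about 3 SD of non-fluorescent compounds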;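 further: AP2 carries R879A mutation and is captured from E. coli lysate; bead-bound FITC arrestin peptide fluorescence measuring arrestin peptide binding to AP2; 0% = DMSO wells and 100% = excess unlabeled arrestin peptide control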). Conditions: FITC arrestin peptide, at 10 µM, stronger effect = higher value, AP2 beta2 appendage fragment, R879A mutant.
Experiment [11] can be described thus: cytosolic pH regulators acting via V-ATPase – S. cerevisiae, pHLuorin, HTS validation (AID 504600; in the data active means response above about 15%;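 further: plate controls were DMSO for no effect and reference compound for full effect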). Conditions: V-ATPase proton transport, at 10 µM, stronger effect = higher value.
The test system of experiment [12] is anti-desmoglein-3 scFv antibody binding to human DSG3. The experiment can be described thus: blockers of pathogenic pemphigus antibody–desmoglein-3 binding – biochemical, validation compound set, bead-based, flow cytometry, pilot screen (AID 588368;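 active means binding below the plate cutoff, the plate median minus 3 SD, with a reading above zero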;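 further: signal is the median channel fluorescence of bead-bound GFP antibody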). Conditions: Protein G beads, DSG3-Fc, scFv-GFP binding, at 10 µM, stronger effect = lower value.
A short description of experiment [13]: Nile Red efflux blockade in pump-expressing yeast – validation compound set, multiplex, phenotypic, pilot screen (AID 588506;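 active means efflux inhibition above 0.42, the validation set average plus 4 SD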;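 further: Nile Red retained in cells so higher fluorescence means more efflux inhibition; 0 = negative control wells and 1 = enniatin B 25 µM full block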). The settings on record: S. cerevisiae pump-expressing triplex, Nile Red efflux flow cytometry; at 10 µM; stronger effect = higher value; the pumps come from Candida albicans.
In experiment [14] the target is ATP-binding cassette sub-family B member 6 (Homo sapiens) (UniProt Q9NP58). The experiment can be described thus: blockers of ABCB6-driven porphyrin uptake – K562-ABCB6 cells, flow cytometry, validation set, pilot screen (AID 588550;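 active means inhibition above the screen-wide mean plus 3 SD, about 51%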;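 further: 0% = DMSO wells and 100% = benzethonium chloride 70 µM positive control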). The settings on record: K562-ABCB6 porphyrin accumulation, 1 h, at 10 µM, stronger effect = higher value.
Experiment [15] is described as follows: AML differentiation inducers, ER-HoxA9 marrow cells – cell-based, GFP/MAC1 double positive, flow cytometry, validation set, primary screen (AID 588685;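 active means differentiation response of at least 50%, scaled between solvent and reference control, from cells with both markers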;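 further: compound exposure lasts four days before antibody staining and flow analysis; 0% = DMSO wells and 100% = 5 µM fulvestrant positive control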). Conditions: stronger effect = higher value, normalized: vehicle 0, fulvestrant 100.

AP-2 complex subunit beta (Homo sapiens), sequence (P63010 whole entry, looked up, the tested form may be a part, one chain of several): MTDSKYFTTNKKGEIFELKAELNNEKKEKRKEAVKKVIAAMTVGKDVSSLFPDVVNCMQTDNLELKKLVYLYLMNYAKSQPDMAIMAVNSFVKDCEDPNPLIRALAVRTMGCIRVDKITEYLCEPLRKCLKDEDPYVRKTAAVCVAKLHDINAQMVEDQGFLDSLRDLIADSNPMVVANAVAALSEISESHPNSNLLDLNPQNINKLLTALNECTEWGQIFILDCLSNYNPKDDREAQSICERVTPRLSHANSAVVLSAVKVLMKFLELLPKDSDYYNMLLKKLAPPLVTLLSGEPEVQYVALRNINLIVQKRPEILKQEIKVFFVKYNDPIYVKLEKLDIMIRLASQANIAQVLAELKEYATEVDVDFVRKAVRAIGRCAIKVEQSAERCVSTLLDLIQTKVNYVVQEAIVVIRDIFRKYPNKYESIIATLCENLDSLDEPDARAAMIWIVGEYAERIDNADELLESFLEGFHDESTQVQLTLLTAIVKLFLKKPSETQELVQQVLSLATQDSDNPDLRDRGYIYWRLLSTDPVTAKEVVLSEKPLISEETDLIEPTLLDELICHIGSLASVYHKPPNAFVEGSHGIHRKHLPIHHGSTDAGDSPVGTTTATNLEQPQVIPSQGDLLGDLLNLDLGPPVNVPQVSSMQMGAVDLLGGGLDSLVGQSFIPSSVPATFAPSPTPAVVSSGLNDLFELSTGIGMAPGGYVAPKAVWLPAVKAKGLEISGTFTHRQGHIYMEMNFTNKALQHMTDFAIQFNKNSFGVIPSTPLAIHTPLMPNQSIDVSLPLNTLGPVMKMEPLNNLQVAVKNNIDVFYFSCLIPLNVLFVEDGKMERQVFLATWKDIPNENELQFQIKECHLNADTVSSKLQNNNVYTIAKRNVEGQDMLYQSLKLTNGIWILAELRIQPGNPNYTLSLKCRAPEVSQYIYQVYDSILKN
Integrin beta-1 (Homo sapiens) + Integrin alpha-4 (Homo sapiens), sequence (P05556 whole entry, looked up): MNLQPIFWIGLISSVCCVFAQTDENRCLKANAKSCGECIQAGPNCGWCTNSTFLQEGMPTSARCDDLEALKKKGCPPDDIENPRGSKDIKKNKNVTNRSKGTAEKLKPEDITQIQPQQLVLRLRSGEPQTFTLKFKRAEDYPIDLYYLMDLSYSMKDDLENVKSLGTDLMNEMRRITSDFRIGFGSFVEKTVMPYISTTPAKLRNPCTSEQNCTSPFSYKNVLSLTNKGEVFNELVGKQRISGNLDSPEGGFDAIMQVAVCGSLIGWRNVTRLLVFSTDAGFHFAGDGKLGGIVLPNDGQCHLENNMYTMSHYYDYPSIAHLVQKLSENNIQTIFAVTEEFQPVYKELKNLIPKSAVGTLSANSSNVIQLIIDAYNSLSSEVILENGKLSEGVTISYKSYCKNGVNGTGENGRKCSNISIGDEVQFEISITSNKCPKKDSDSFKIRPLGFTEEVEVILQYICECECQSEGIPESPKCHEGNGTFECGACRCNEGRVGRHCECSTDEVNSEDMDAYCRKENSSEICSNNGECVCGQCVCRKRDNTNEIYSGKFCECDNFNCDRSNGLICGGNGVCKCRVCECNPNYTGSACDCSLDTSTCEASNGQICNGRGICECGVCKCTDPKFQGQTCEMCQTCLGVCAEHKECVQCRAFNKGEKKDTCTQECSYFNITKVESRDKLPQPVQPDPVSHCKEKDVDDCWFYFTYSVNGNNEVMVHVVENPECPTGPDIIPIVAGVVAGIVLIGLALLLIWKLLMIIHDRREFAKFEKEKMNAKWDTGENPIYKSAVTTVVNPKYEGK
Integrin beta-1 (Homo sapiens) + Integrin alpha-4 (Homo sapiens), sequence (P13612 whole entry, looked up): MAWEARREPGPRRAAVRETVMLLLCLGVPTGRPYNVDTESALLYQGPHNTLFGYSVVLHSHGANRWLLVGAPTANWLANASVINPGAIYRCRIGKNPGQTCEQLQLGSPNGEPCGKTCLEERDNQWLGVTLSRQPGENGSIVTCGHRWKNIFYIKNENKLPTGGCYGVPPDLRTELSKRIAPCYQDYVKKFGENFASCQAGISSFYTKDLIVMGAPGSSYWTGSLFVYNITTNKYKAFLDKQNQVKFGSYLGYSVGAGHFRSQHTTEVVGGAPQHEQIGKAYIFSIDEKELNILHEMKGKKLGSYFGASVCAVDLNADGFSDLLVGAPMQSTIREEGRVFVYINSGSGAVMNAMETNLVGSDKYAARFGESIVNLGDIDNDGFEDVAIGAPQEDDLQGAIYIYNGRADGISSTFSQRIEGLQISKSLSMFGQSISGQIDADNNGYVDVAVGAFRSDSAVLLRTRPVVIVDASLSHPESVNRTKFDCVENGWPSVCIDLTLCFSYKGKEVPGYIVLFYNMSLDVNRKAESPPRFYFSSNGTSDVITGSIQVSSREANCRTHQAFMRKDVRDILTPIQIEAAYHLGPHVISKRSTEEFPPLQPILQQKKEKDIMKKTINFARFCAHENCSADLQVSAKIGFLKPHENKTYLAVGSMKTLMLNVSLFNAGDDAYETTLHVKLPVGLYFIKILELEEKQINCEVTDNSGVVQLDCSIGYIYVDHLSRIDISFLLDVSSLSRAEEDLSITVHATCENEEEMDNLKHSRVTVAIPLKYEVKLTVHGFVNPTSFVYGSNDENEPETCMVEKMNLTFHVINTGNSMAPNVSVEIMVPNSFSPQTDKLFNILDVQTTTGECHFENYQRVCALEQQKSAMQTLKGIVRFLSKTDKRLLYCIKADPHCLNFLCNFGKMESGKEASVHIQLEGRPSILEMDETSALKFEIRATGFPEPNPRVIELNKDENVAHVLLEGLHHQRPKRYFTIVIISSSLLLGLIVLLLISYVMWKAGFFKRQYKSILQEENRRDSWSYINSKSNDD
ATP-binding cassette sub-family B member 6 (Homo sapiens), sequence (Q9NP58 whole entry, looked up): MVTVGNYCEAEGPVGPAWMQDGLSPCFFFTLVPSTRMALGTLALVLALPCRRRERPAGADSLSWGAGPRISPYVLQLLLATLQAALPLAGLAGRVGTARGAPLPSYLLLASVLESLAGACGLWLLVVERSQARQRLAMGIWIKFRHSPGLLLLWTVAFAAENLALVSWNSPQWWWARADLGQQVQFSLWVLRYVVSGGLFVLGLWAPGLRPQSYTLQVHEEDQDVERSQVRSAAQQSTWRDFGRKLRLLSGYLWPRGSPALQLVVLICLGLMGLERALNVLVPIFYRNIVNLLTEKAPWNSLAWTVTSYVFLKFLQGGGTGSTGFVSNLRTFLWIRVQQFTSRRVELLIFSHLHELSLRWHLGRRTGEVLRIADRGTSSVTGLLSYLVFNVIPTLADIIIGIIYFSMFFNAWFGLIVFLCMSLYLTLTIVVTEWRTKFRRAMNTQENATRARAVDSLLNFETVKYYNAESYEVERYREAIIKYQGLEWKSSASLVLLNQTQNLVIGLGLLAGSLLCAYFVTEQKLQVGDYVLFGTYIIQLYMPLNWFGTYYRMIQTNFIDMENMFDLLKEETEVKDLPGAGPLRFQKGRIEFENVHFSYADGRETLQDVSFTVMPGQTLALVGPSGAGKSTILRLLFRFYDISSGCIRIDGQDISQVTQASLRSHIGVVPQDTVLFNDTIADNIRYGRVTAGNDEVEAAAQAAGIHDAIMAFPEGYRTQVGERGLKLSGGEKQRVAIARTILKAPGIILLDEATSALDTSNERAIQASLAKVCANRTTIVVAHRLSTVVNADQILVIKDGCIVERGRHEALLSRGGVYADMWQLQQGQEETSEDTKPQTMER
Beta-adrenergic receptor kinase 1 (Homo sapiens), sequence (P25098 whole entry, looked up): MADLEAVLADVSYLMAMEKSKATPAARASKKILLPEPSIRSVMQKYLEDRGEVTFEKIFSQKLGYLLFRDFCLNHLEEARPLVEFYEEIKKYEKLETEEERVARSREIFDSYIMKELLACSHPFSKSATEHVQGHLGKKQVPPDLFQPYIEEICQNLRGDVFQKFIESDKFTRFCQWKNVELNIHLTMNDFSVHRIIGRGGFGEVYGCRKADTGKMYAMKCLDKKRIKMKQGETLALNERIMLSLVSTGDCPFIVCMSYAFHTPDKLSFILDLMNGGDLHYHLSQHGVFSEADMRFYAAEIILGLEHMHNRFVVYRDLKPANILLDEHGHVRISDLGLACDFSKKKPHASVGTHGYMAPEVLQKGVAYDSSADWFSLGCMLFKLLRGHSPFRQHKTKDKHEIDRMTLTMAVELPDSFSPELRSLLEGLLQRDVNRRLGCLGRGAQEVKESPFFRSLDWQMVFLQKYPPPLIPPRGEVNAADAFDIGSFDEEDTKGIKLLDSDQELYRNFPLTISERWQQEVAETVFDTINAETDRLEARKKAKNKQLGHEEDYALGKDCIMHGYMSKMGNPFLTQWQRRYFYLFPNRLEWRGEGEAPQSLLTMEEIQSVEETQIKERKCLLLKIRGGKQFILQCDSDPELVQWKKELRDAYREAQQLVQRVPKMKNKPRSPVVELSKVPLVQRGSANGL

With `CN(C)C(=O)C12CCC(C)(c3nc4ccccc4nc31)C2(C)C` (stereo not given), the percent of DMSO control GFP in experiment [1] was 104% (inactive). Further, the GFP response vs DMSO in experiment [2] was 101% (inactive); in experiment [4], 99.4% (inactive). Moreover, the percent response of DMSO control in experiment [3] is 106% (inactive). Besides, the GFP response, % of DMSO in experiment [5] was 99.3% (inactive). In [6], the double positive events turned out to be 62.9%. For the same compound, the vesicle binding response in experiment [6] is 190% (inactive). Also, the results for the inhibition in experiment [7], in experiment [10] and in experiment [14] were 0.69% (inactive), 9.98% (inactive) and 5% (inactive), respectively. For the same compound, the superoxide response (% of plate) in [8] was 95.4% (inactive). In addition, in [9], the aptamer binding inhibition was -1% (inactive). Moreover, the response in experiment [11] is 1.66% (inactive). The binding (% of control) in experiment [12] was 103% (inactive). Also, the efflux inhibition (fraction of control) in experiment [13] is -0.09 (inactive). For the same compound, in [15], the differentiation response is 1.41% (inactive).

With `COC(=O)c1[nH]c2ccccc2c1NC(=O)CN1CCN(C/C=C/c2ccccc2)CC1`, the percent of DMSO control GFP in [1] is 108% (inactive). For the same compound, the figures for the GFP response vs DMSO in [2] and in experiment [4] were 106% (inactive) and 88.3% (inactive), respectively. Moreover, the percent response of DMSO control in experiment [3] was 99.8% (inactive). For the same compound, in experiment [5], the GFP response, % of DMSO is 96.1% (inactive). Also, in experiment [6], the double positive events is 55.6%. In experiment [6], the vesicle binding response is 154% (inactive). Moreover, the inhibition in [7] was -42.2% (inactive); in [10], 3.15% (inactive); in [14], 8% (inactive). Moreover, the superoxide response (% of plate) in experiment [8] was 98% (inactive). In experiment [9], the aptamer binding inhibition was 0% (inactive). In experiment [11], the response was 3.35% (inactive). In addition, in [12], the binding (% of control) was 108% (inactive). Further, the efflux inhibition (fraction of control) in experiment [13] was 0.25 (inactive). Besides, in [15], the differentiation response was -13.1% (inactive).

As to `O=C(O)CCCCCCCC(=O)O`, the percent of DMSO control GFP in experiment [1] is 100% (inactive). In addition, the GFP response vs DMSO in [2] is 99.9% (inactive); in [4], 117% (inactive). For the same compound, in [3], the percent response of DMSO control is 90% (inactive). Also, the GFP response, % of DMSO in experiment [5] was 97.5% (inactive). In experiment [6], this compound returned a double positive events of 58.5%. The vesicle binding response in experiment [6] is 171% (inactive). Moreover, the results for the inhibition in [7], in experiment [10] and in experiment [14] were -6.77% (inactive), 12.5% (inactive) and -18% (inactive), respectively. Also, the superoxide response (% of plate) in experiment [8] is 101% (inactive). Besides, the aptamer binding inhibition in experiment [9] was 4% (inactive). Further, in experiment [11], the response was 0.2% (inactive). The binding (% of control) in [12] was 99% (inactive). In experiment [13], the efflux inhibition (fraction of control) was 0.14 (inactive). Further, the differentiation response in [15] is 24% (inactive).

Take `CCOc1ccc(NC(=O)N[C@@H](CCSC)C(=O)OC)cc1`: in experiment [1], the percent of DMSO control GFP is 105% (inactive). Also, the results for the GFP response vs DMSO in [2] and in experiment [4] were 106% (inactive) and 96.4% (inactive), respectively. Besides, the percent response of DMSO control in experiment [3] was 104% (inactive). Moreover, the GFP response, % of DMSO in experiment [5] is 105% (inactive). In experiment [6], this compound registered a double positive events of 52.6%. Also, the vesicle binding response in [6] is 164% (inactive). In addition, the inhibition was 5.36% (inactive) in experiment [7], 5.32% (inactive) in experiment [10] and 6% (inactive) in [14]. Moreover, the superoxide response (% of plate) in experiment [8] was 117% (inactive). Moreover, the aptamer binding inhibition in [9] was 1% (inactive). In addition, in experiment [11], the response is 4.65% (inactive). For the same compound, the binding (% of control) in [12] is 98.5% (inactive). The efflux inhibition (fraction of control) in [13] is -0.47 (inactive). Moreover, the differentiation response in experiment [15] was 9.49% (inactive).

`O=C1OCCN1/N=C/c1ccc([N+](=O)[O-])o1`: in [1], the percent of DMSO control GFP was 103% (inactive). The GFP response vs DMSO in [2] is 103% (inactive); in experiment [4] it was 111% (inactive). Moreover, the percent response of DMSO control in experiment [3] was 109% (inactive). Also, in experiment [5], the GFP response, % of DMSO is 102% (inactive). The compound also came in with a double positive events in experiment [6] of 48.6%. In addition, the vesicle binding response in [6] is 157% (inactive). The values for the inhibition in experiment [7], in [10] and in [14] were 3.49% (inactive), 3.09% (inactive) and 4% (inactive), respectively. Further, the superoxide response (% of plate) in [8] was 124% (inactive). Also, the aptamer binding inhibition in experiment [9] was -2% (inactive). Further, the response in experiment [11] is 8.6% (inactive). Moreover, the binding (% of control) in experiment [12] is 104% (inactive). In addition, the efflux inhibition (fraction of control) in experiment [13] was 0.06 (inactive). Also, the differentiation response in [15] was -16.4% (inactive).

The inhibition is the drop in the measured response relative to a control, in per cent.
